As usually defined, the inhibition is the drop in the measured response relative to a control, in per cent.

Consider 60 compounds from PubChem BioAssay AID1117319 (Southern Research Institute, 2015).

The structures appear in SMILES notation. Values joined by “and” are separate entries in the source; they are usually repeats but may differ in a detail not shown here. Identical values can stand only once. The campaign covered roughly 260,000 compounds. About 1,500 (0.58%) were called active. Inconclusive results (about 5%) are left out. Not all results are given here. Measured potencies and affinities stand elsewhere. Values without a mark were called inactive.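 The calls were made as follows: active = inhibition above a set limit at one or more doses, reproduced on every date tested; inconclusive = results disagree between test dates, or hit never tested in dose response; inactive = the rest.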

The target of this assay is Virion infectivity factor (Human immunodeficiency virus type 1 group M subtype B (isolate BH10)) + Virion infectivity factor (Human immunodeficiency virus type 1 group M subtype B (isolate BRU/LAI)) + Virion infectivity factor (Human immunodeficiency virus type 1 group M subtype B (isolate PCV12)) + Virion infectivity factor (Human immunodeficiency virus type 1 group M subtype B (isolate HXB2)) + DNA dC->dU-editing enzyme APOBEC-3G (Homo sapiens) (UniProt P69720+P69721+P69722+P69723+Q9HC16). The assay is described as follows: HIV-1 Vif–A3G interaction blockers – biochemical, TR-FRET, GST-Vif 1-94, biotin-A3G peptide, dose response retest, primary screen (AID 1117319).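 Also: Vif residues 1-94 fused to GST binding biotinylated APOBEC3G peptide 110-148; 0% = full assay without inhibitor and 100% = GST in place of GST-Vif.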 To be noted: TR-FRET GST-Vif / biotin-A3G peptide binding; stronger effect = higher value.
With `CCOc1ccc(C=NN2CCCCCC2)cc1OCC`, the inhibition is -8.05%. `CCCCC12CN3CC(C)(CN(C1)C31C(=O)N(C)c3ccc(C)cc31)C2=O` (stereo not given): the inhibition was 3.69%. Turning to `N#Cc1cccnc1Nc1ccc(Cl)cc1`, the inhibition was 8.98%. Under `CN(C(=O)COC(=O)c1ccc(Cl)cc1N)C1CCS(=O)(=O)C1` (stereo not given) stands -4.2%.

On to `OCCC1CN(Cc2ccccc2-c2ccco2)CCN1Cc1ccccc1` (stereo not given), for which the inhibition is 15.2%. In the case of `COc1cc(C2CC(=O)N3CN(Cc4ccco4)CSC3=C2C#N)ccc1OCc1ccccc1` (stereo not given), the inhibition was 24.2%. Under `N#CC1=C2SCN(Cc3ccco3)CN2C(=O)CC1c1cccc2ccccc12` (stereo not given) stands 16%; under `O=C(CN(Cc1ccc(F)cc1)C(=O)CNS(=O)(=O)c1ccccc1)NCC1CCCO1` (stereo not given), 2.58%; under `O=C(OCCN1C(=O)c2ccccc2C1=O)c1cc(S(=O)(=O)N2CCOCC2)ccc1F`, -0.69%. Under `CC1=C(C(=O)OC2CCCCC2)C(c2ccccc2Br)NC(=O)N1` (stereo not given) stands -6.38%.

For `CNc1cccc2c1C(=O)c1ccccc1C2=O`, the inhibition is 7.57%.

`CNC(=S)Nc1ccccc1-c1ccccc1`: the inhibition was -7.68%. Consider `CCCCOc1ccc(C(=O)NN2C(=O)NC3(CCCCC3)C2=O)cc1OC`, for which the inhibition is 2.72%.

In the case of `CC[C@@H](C(=O)n1nc(C)cc1C)[C@H](NS(=O)(=O)c1ccc(C)cc1)c1ccccc1`, the inhibition was -0.92%. Consider `CCNC(=O)CSc1nnc(-c2cccc(S(=O)(=O)N3CCOCC3)c2)o1`, for which the inhibition is 4.88%. Turning to `O=C(c1cc(COc2ccc(F)cc2Cl)on1)N1CCCC(c2ccccc2)C1` (stereo not given), the inhibition is 2.73%.

`Cn1c(=O)[nH]c(=O)c2c1nc(N1CCOCC1)n2CCSc1nc2ccccc2[nH]1`: the inhibition was 2.63%. With `CC1(C)Cc2nc3sc4c(SCC(=O)NCc5ccccc5)ncnc4c3cc2CO1` the figure was -70.1% and -107%; with `CC1(C)Cc2nc3sc4c(=O)n(CC(=O)NCc5ccco5)cnc4c3cc2CO1`, 2.08%; with `CC1(C)NC(=O)N(CNc2cc(Cl)ccc2Cl)C1=O`, 20.3%. With `CCCn1c(SCC(=O)NC)nnc1C(C)C`, the inhibition was 6.34%.

`N#Cc1cccc(NC(=O)Cc2ccsc2)c1`: the inhibition is 5.18%. Turning to `N#CC1CN(C(c2ccccc2)c2ccccc2)C1`, the inhibition is -4.6%. In the case of `CCOc1ccc(NC(c2ccccc2)P(=O)(OC)OC)cc1` (stereo not given), the inhibition was 5.04%. Take `CCOc1ccc(N(CC(=O)OC)S(=O)(=O)c2c(C)noc2C)cc1`: the inhibition is -1.15%.

With `CCOc1ccc(N(CC(=O)NC(C)CC)S(=O)(=O)c2c(C)noc2C)cc1` (stereo not given), the inhibition is -0.89%. As for `COC(=O)C1CCN(C(=O)Nc2ccccc2)CC1`, the inhibition was 0.21%. With `COc1cccc(-c2cc(C(F)(F)F)n3nc(N)nc3n2)c1` the figure was 32.2%; with `COc1cccc(-c2cc3nc4c(c(N5CCC6(CC5)OCCO6)n3n2)CCCC4)c1`, -6.69%; with `COc1ccc(N2CCN(CCNC(=O)Nc3ccc(C)c(Cl)c3)CC2)cc1`, 0.91%. As to `CCCN(CC(=O)Nc1cccc(S(N)(=O)=O)c1)CC(=O)Nc1ccc(F)c(F)c1F`, the inhibition is 9.36%. In the case of `CN(Cc1cnc2nc(N)nc(N)c2n1)c1ccc(C(=O)NC(CCC(=O)O)C(=O)O)cc1C(F)(F)F` (stereo not given), the inhibition is 4.16%.

Take `CN(Cc1cnc2nc(N)nc(N)c2n1)c1ccc(C(=O)NC(CCC(=O)O)C(=O)O)c2ccccc12` (stereo not given): the inhibition was 4.59%.

In the case of `OCCNC(=S)Nc1ccc(Cl)c(Cl)c1`, the inhibition was 1.22%.

Turning to `COc1ccc(OC)c(C2CC(=O)N3CN(c4ccc(C)c(Cl)c4)CSC3=C2C#N)c1` (stereo not given), the inhibition is 6.54%. With `COc1ccc(C2CC(=O)N3CN(c4ccc(C)c(Cl)c4)CSC3=C2C#N)cc1OC` (stereo not given) the figure was 13%; with `C=CC1=CCN(S(=O)C(C)(C)C)[C@@H]1CCO` (stereo not given in full), -5.14%. With `O=C(NNS(=O)(=O)c1ccccc1)c1ccc(O)cc1`, the inhibition is 12.2%.

As for `C=CCN(C(=O)c1ccccn1)C(C(=O)NCc1ccccc1)c1ccccc1F` (stereo not given), the inhibition is 6.79%. On to `Cc1nc2sc(C(c3cccs3)N3CCC(C(N)=O)CC3)c(O)n2n1` (stereo not given), for which the inhibition is 4.3%. On to `CCOC(=O)C1CCN(C(c2ccc(OC)c(OC)c2)c2sc3nc(C)nn3c2O)CC1` (stereo not given), for which the inhibition is -0.48%. Take `COc1ccccc1/C=C/C=N/NC(=O)c1ccco1`: the inhibition is -2.59%. In the case of `COC(=O)c1cc(CSc2nc3ccccc3[nH]2)oc1C`, the inhibition is -2.28%.

Regarding `CCN(C(=O)CCS(=O)(=O)c1ccc(Br)cc1)c1ccc2c(c1)OCO2`, the inhibition is 27.3%.

As to `CCCN(CCC)C(=O)c1ccc2c(c1)OCO2`, the inhibition is 14.8%. On to `COc1ccc(S(=O)(=O)NCC(=O)NCc2cc(=O)n(C)c(=O)n2C)cc1`, for which the inhibition was -1.92%. With `O=c1[nH]c2ccccc2n2c(-c3ccncc3)nnc12` the figure was 4.55%; with `O=c1[nH]c2ccccc2n2c(C(F)(F)F)nnc12`, -5.29%; with `Cc1sc(N(C(=O)CCc2ccccc2)c2ccc(C(=O)O)cc2)nc1-c1ccccc1`, -5.7%.

On to `COc1ccc(C(=O)NCCS(=O)(=O)NC2CCCC2)cc1`, for which the inhibition was -8.13%. In the case of `CCOC(=O)c1c(C)[nH]c(C(=O)Cn2c(=O)oc3ccccc32)c1C`, the inhibition is -6.81%.

Take `CC(=O)Cn1c(=O)oc2ccccc21`: the inhibition was 0.93%.

Take `Cc1ccccc1CS(=O)(=O)Cc1ccc(C(=O)NCCCN2CC(C)CC(C)C2)o1` (stereo not given): the inhibition was 28%. Consider `COc1ccc(S(=O)(=O)NCCSCc2ccco2)cc1`, for which the inhibition was 24%. Under `Cc1ccc(S(=O)(=O)NCCSCc2ccco2)cc1` stands -0.39%; under `O=C1NC[C@@H](Cc2cccc3ccccc23)N(CC2CCCCC2)C1=O`, 5.43%. For `COc1ccc(/C=C2\C(=O)NCC(=O)N2Cc2ccccc2)cc1`, the inhibition is -2.05%. With `CC1=C/C(=N\OS(=O)(=O)c2ccccc2)C(C)=CC1=O`, the inhibition is 19.9%. Take `CC1=CC(=O)C=C(C)C1=NOS(=O)(=O)c1ccccc1`: the inhibition was 9.66%.

As for `Cc1cccc(NS(=O)(=O)c2nnc(NC(=O)CC(C)C)s2)c1`, the inhibition was -2.78%.
